Assay outcomes as filed in PubChem.
This is a sample that favours compounds with a hit; in the whole collection about 2.8% have one here.
TROY NFkB inh: blocks TROY-dependent signaling in reporter cells; AID 1347056; 360,000 compounds, 0.98% hits; inhibition, % at 10 µM; Q293 LMP1-TROYcd NF-kB luciferase reporter, 4 h;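 active = compounds whose plate-normalised and pattern-corrected inhibition of the luciferase reporter signal at the single screening dose is 50% or more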
TWEAK-Fn14 inh: TWEAK-Fn14 signaling inhibition; TWEAK-stimulated Fn14 reporter cells, luciferase luminescence, 8 h; inhibition, % at 10 µM; 360,000 compounds, 2% hits; in the data active = inhibition above about 50%
PAX8 reporter: inhibitors of PAX8 transcriptional activity in RMG-I cells. RMG-I TPO-luciferase reporter, SteadyGlo, 24 h. inhibition, % at 12.6 µM. 360,000 compounds, 1.2% hits. AID 652154;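 active = mean replicate inhibition at least 60% with every replicate also reaching 60%; inconclusive = only one of the two criteria is met; inactive = mean below 60% and not all replicates reaching 60%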;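 note: luciferase light reporting Pax8 driven TPO promoter activity; plate controls were median of neutral control wells for no effect and mitoxantrone controls for full effect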
LGR2 antag: inhibitors of bursicon-induced Drosophila LGR2 receptor cAMP signaling; 380,000 compounds, 0.35% hits; inhibition, % at 9.99 µM; HEK293 LGR2, CRE-luciferase, bursicon-stimulated, 4 h; AID 720647;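 active = drop in luminescence signal, shown as inhibition above about 50% in the replicate tests, limit read from the data, passing the limit was not always enough; inconclusive = probably only some replicates passing the limit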;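 note: agonist challenge used bursicon conditioned medium at about half maximal strength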
EWS-Fli block: EWS/Fli transcriptional activity inhibition. A673 NR0B1-luciferase reporter, viability-normalised. inhibition, % at 12.6 µM. 350,000 compounds, 0.67% hits. AID 651661;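 active = mean inhibition of at least 50% after viability correction, with every replicate also passing that limit; inconclusive = mean reaches 50% but only one of two replicates passes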;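 note: firefly luciferase signal divided by Alamar Blue viability fluorescence both relative to DMSO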
Active calls of the source: *; ? = inconclusive; / = no result given.

SMILES	TROY NFkB inh	TWEAK-Fn14 inh	PAX8 reporter	LGR2 antag	EWS-Fli block
COc1ccc(N/N=C(\C#N)C(N)=O)cc1	1.4	-39.1	-7.8	5.8	-4.3
COc1cccc(CNc2ccc3c(c2)CCC3)c1	43.9	51.4*	/	/	/
CC(C)OC(=O)n1c(=S)oc2ccccc21	-14.7	-27.2	/	12.7	/
C[C@H](CO)N1C[C@H](C)[C@@H](CN(C)C(=O)Nc2ccc3c(c2)OCO3)Oc2ccc(NC(=O)CCCCCC(=O)Nc3ccccc3N)cc2C1=O	/	/	-29.8	2.6	-11.8
CNC[C@@H]1Oc2c(NC(=O)C3CC3)cccc2C(=O)N([C@H](C)CO)C[C@H]1C	/	/	-21.4	-4.0	8.1
CCCC(Oc1ccc(Br)cc1)c1nc2c3cc(OC)c(OC)cc3nc(=S)n2[nH]1 (configuration not stated)	61.6*	43.1	12.7	7.8	42.4
CC[C@H]1CN2CCc3cc(OC)c(OC)cc3C2C[C@@H]1C[C@H]1NCCc2cc(OC)c(OC)cc21 (some centres not stated)	85.8*	95.4*	110.8*	102.6*	58.8*
NC(=O)c1sc2nc3c(c(-c4cccs4)c2c1N)CCCCC3	-6.4	76.0*	/	/	/
CCOC(=O)c1cc2c(=O)n3ccccc3nc2n(C(C)C)c1=NC(=O)c1c(-c2c(F)cccc2Cl)noc1C	-8.6	56.7*	-0.6	-9.5	/
COc1cccc(CC(=O)Nc2nc3c(s2)C(=O)CC(C)(C)C3)c1	-4.2	-3.6	98.5*	-16.9	8.1
OC[C@H]1CC[C@@H]2O[C@H](CCc3ccc(C#Cc4ccccc4)cc3)[C@@H](n3cc(-c4ccccc4)nn3)C[C@@H]2O1	/	/	15.1	/	2.6
CC(C)c1ccc2oc(-c3cc(N)ccc3O)nc2c1	69.0*	81.2*	/	/	/
COc1ccc(C(=O)NC(=S)Nc2ccc3c(c2)Cc2ccccc2-3)cc1	52.1*	15.3	/	/	/
C[C@H](NC(=O)C[C@H]1C=C[C@@H](NS(=O)(=O)c2cccc(F)c2)[C@H](CO)O1)c1ccccc1	/	/	-4.3	11.1	7.4
Cc1noc(C)c1NC(=O)N(C)C[C@@H]1Oc2ccc(NC(=O)Nc3ccc(C(F)(F)F)cc3)cc2C(=O)N([C@@H](C)CO)C[C@H]1C	/	/	-13.1	7.0	0.0
O=C(/C=C/c1cccc([N+](=O)[O-])c1)N1CCN(c2ccccn2)CC1	0.5	-3.4	-1.0	-17.4	/
Cc1cc(C(=O)CN2C(=O)C(=O)N(Cc3ccco3)C2=O)c(C)n1CCc1ccccc1	13.8	18.9	32.3	2.2	53.9*
O=C(/C(N=Nc1cccc(C(F)(F)F)c1)=C(/O)c1cccs1)C(F)(F)F	9.0	56.8*	-84.4	/	-44.0
O=c1c2[nH]c3cccc(Cl)c3c2ncn1CC1CCCO1 (configuration not stated)	76.5*	87.3*	-33.1	-20.9	-27.6
COc1ccc(S(=O)(=O)Nc2ccc3c(c2)C(=O)N([C@H](C)CO)C[C@@H](C)[C@H](CN(C)S(=O)(=O)c2ccc(Cl)cc2)OCCCC[C@H](C)O3)cc1	/	/	83.2*	25.9	16.9
COc1ccc(-n2c(Cc3cccn3C)nnc2SCC(=O)Nc2ccc(Cl)cc2)cc1	14.6	50.4*	9.9	-3.8	8.1
Cn1cnc([N+](=O)[O-])c1Sc1nc(N)nc2c1ncn2C1OC(CO)C(O)C1O (configuration not stated)	2.9	18.0	/	-6.8	49.3
O=C(NC1CCCCC1)C1CCCN1S(=O)(=O)c1ccc(F)cc1 (configuration not stated)	78.0*	15.9	-7.7	-4.3	2.6
CC(=O)NCCC(=O)Nc1nc(-c2cccs2)c(-c2cccs2)s1	-15.7	-0.2	-5.7	-2.1	-11.3
Cc1noc(C)c1NC(=O)N(C)C[C@@H]1OCCCC[C@@H](C)Oc2ccc(NS(C)(=O)=O)cc2C(=O)N([C@H](C)CO)C[C@H]1C	/	/	-8.0	11.0	-16.5
SMILES	TROY NFkB inh	TWEAK-Fn14 inh	PAX8 reporter	LGR2 antag	EWS-Fli block
Cc1ccnc(NC(c2ccccc2)c2ccc3cccnc3c2O)c1 (configuration not stated)	-6.4	-21.6	50.5	8.7	22.4
O=C(COc1ccccc1)OCC(=O)N1CCCc2ccccc21	59.8*	0.2	/	9.9	0.9
COc1ccc2c3c([nH]c2c1)[C@@H](CO)N(C(=O)C1CC1)CC31CN(Cc2nccs2)C1	/	/	85.9*	4.3	-3.3
Cc1ccc(-c2cnc3c(c2)C(=O)N([C@H](C)CO)C[C@@H](C)[C@H](CN(C)C(=O)c2cccnc2)O3)cc1	/	/	/	4.1	-2.1
Cc1ccc(NC(=O)CN(C(=O)N2CCN(C)CC2)S(=O)(=O)c2ccc(C)cc2)cc1	55.2*	-5.5	-11.3	1.7	0.6
Cc1nn2cc(-c3ccc(Cl)cc3)nc2s1	-5.4	63.1*	-74.1	/	/
CC=Cc1ccc2n(c1=O)C[C@H]1[C@H](CO)[C@@H](C(=O)NCc3ccccc3)N(S(C)(=O)=O)[C@@H]21 (mixture of isomers)	/	/	-3.7	19.2	1.8
Cc1nn(C)cc1NC(=O)C[C@@H]1CC[C@H]2[C@@H](COc3ccc(NC(=O)C(C)C)cc3C(=O)N2C)O1	/	/	54.1	-24.2	6.5
N#C/C(=C\c1ccccc1C(F)(F)F)C(=O)Nc1ccccc1	-69.2	-81.6	4.4	18.6	11.7
COc1ccc(C#Cc2ccc([C@@H]3[C@H](CO)N4C(=O)CN(C(=O)c5cccnc5)C[C@@H]34)cc2)cc1	/	/	12.4	-3.7	-1.0
COc1cc([N+](=O)[O-])cc(/C=C2/SC(=S)N(Cc3ccccc3)C2=O)c1O	48.1	70.0*	4.2	26.8	8.2
COc1ccc(-c2nc3ccccn3c2Cl)cc1	2.8	52.0*	-52.4	16.8	18.3
CC(Oc1ccccc1)C(=O)Nc1ccc(C(N)=O)cc1 (configuration not stated)	9.6	4.7	/	/	/
Cc1cccn2c(=O)c3cc(C(=O)NCCc4ccccc4)c(=N)n(Cc4ccco4)c3nc12	33.4	101.1*	25.9	18.9	/
COc1ccccc1S(=O)(=O)N(C)C[C@@H]1OCc2ccccc2-c2c(n(C)c3ccccc23)C(=O)N([C@H](C)CO)C[C@H]1C	/	/	16.6	-0.8	12.0
COc1ccc(/C=N/n2cnc3c([nH]c4ccc(C)cc43)c2=O)cc1CN1CCCC1	0.7	7.9	19.9	6.2	59.1*
Cc1ccc(S(=O)(=O)c2ncccc2[N+](=O)[O-])cc1	52.9*	94.8*	108.8*	39.8	22.9
OCC(CCc1c[nH]c2ccccc12)c1c[nH]c2ccccc12 (configuration not stated)	/	/	26.3	1.4	-3.6
COc1ccc(C(=O)Nc2ccc3ccccc3c2)cc1	31.6	72.0*	-6.2	73.7*	60.7*
Cc1ccc(C(=O)NC(=S)Nc2ccc(Oc3ccc(Cl)cc3)cc2)cc1	50.8*	1.2	/	/	/
C[C@H](CO)N1C[C@H](C)[C@@H](CN(C)Cc2ccccc2)Oc2ncc(C#Cc3cccnc3)cc2C1=O	/	/	/	-13.3	-2.9
CC(=O)NC(=S)Nc1sc2c(c1C#N)CCCCC2	58.6*	67.3*	24.1	21.1	-47.9
COc1ccc(NC(=O)CN2C(=O)NC(C)(C3CCCCC3)C2=O)c(OC)c1 (configuration not stated)	-17.4	1.9	10.9	3.2	10.7
Cc1ccc(-n2cc(C(=O)c3ccccc3O)cn2)cc1	46.8	83.0*	-12.5	/	/
COc1ccc(/C=C2\C(=O)OCc3cc(OC)c(OC)cc32)cc1OC	-21.4	-20.5	-16.0	-12.4	/
